Bioassay records (PubChem)
Shown are actives, neighbours in structure and some others; about 1.4% of the full set was active somewhere.
EPAC2 ag: qHTS for Agonist of cAMP-regulated guanine nucleotide exchange factor 4 (EPAC2): primary screen; EPAC2 activation, biochemical qHTS; response scale: 100% = 6.5 mM cAMP response; Potency, µM (titrated, usually from 154 µM), without a hit: at the top dose activation, most hits filed as activators; 360,000 compounds, 0.079% hits; AID 720711, 2013; further: nearly all actives have a fitted effect of over 50% in size
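qHTS, titration series. 100 nM EPAC2 / 250 nM Rap1B-BODIPY-GDP / 50 uM GDP; RT; ex 480/em 540 nm, 5-min reads to 30 min. Norm. to 6.5 mM cAMP = activation.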
BRCA1 expr act: qHTS Assay to Identify Small Molecule Activators of BRCA1 Expression; 380,000 compounds, 1.1% hits; AID 624202, 2012; MCF7-BRCA1-FFLuc reporter, luminescence, 48 h; response scale: scaled: vehicle 0%, 10 µM genistein 100%; Potency, µM (titrated, usually from 46.1 µM), without a hit: top-dose activation, usual class: activators; further: nearly all actives have a fitted effect of over 80% in size
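Reporter cells (MCF7, BRCA1 promoter-firefly luciferase) received library compounds across a concentration series for 48 h. End-point luminescence was measured and concentration-effect curves derived after normalization.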
EPAC1 ag: qHTS for Agonist of cAMP-regulated guanine nucleotide exchange factor 3 (EPAC1): primary screen. Rap guanine nucleotide exchange factor 3 (Homo sapiens), O95398. EPAC1 agonist qHTS, biochemical assay; response scale: 100% = response to 6.5 mM cAMP. Potency, µM (titrated, usually from 154 µM), inactives show at the top dose activation, hits mostly activators. 360,000 compounds, 0.073% hits; further: nearly all actives have a fitted effect of over 60% in size
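Multi-concentration qHTS readout: loss of Rap1B-bound BODIPY-GDP fluorescence driven by 100 nM EPAC1 with excess GDP (50 uM), monitored kinetically at room temperature; agonist response expressed relative to 6.5 mM cAMP.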
EPAC2 antag: qHTS for Antagonist of cAMP-regulated guanine nucleotide exchange factor 2 (EPAC2): primary screen; 360,000 compounds, 0.18% hits; Rap guanine nucleotide exchange factor 4 (Homo sapiens), Q8WZA2; EPAC2 GEF exchange of Rap1B-BODIPY-GDP, fluorescence; Potency, µM (doses to about 114 µM), inactives show at the top dose activity, negative = inhibition, hits mostly inhibitors; AID 720708, 2013; further: on the % scale 0 is the no-effect control and ±100 the full control effect; nearly all actives have a fitted effect of over 45% in size
EPAC1 antag: qHTS for Antagonist of cAMP-regulated guanine nucleotide exchange factor 3 (EPAC1): primary screen; EPAC1 GEF assay, Rap1b-BODIPY-GDP exchange fluorescence; Potency, µM (highest dose often 115 µM), for the others: at the highest dose activity change, negative = inhibition, actives largely listed as inhibitors; 360,000 compounds, 0.14% hits; AID 720709, 2013;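 further: plate controls were vehicle for no effect and positive control for full effect; nearly all actives have a fitted effect of over 50% in size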
USP1 inh: Inhibitors of USP1/UAF1: Primary Screen | Ubiquitin carboxyl-terminal hydrolase 1 (Homo sapiens), O94782 | recombinant USP1/UAF1, Ub-Rhodamine cleavage fluorescence | Potency, µM (series often up to 57.1 µM), for the others: at the highest dose activity change, negative = inhibition, hits mostly inhibitors | 390,000 compounds, 0.23% hits; further: on the % scale 0 is the no-effect control and ±100 the full control effect; nearly all actives have a fitted effect of over 60% in size
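In this screen, compounds sit with the deubiquitinase complex (1nM) for 15 min at room temperature before Ub-Rho is added at 150nM final. Fluorescence rise is then followed for 6 reads every 60 seconds.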
Starred values were filed as active, the others as inactive; ? = inconclusive; / = not tested or not shown. The call rests on the fitted dose curve; in most records, active means well fitted curve in the direction sought with a large enough effect; inconclusive means small, poorly fitted or top-dose-only effect, or another doubt; inactive means no such curve, though single readings can be large; an effect the other way counts as inactive or inconclusive. Potency means the concentration at half of the fitted maximal effect.

SMILES	EPAC2 ag	BRCA1 expr act	EPAC1 ag	EPAC2 antag	EPAC1 antag	USP1 inh
CCCCN1CC(=O)N2[C@H]3c4ccccc4OC[C@@H]3[C@H](c3ccccc3)[C@]2(C)C1=O	6%	0%	-12%	-16%	-14%	-25%
COC(=O)c1ccc(CN(Cc2ccc(OC)c(OC)c2)S(=O)(=O)c2ccc(F)c(C(=O)Nc3cc(C)ccc3C)c2)cc1	/	/	/	/	/	-9%
Cc1ccc(Sc2ccc(S(=O)(=O)Nc3ccc(CC(=O)O)cc3)cc2)cc1C	-5%	-3%	-8%	-14%	-13%	-23%
COc1ccccc1C=NN1C(=O)CSC1=S	1%	-10%	1%	-2%	-1%	-25%
O=C(CN1C(=O)CCC1=O)Nc1nc(-c2ccccn2)cs1	15%	0%	-14%	36%	12%	-20%
C=Cc1ccc(Cn2c(C(=O)O)c(CNCCc3ccccc3)c3ccc(C)cc32)cc1	/	/	/	/	/	-25%
CN(C)c1ccc(N=Nc2ccc(S(N)(=O)=O)cc2)cc1	-7%	2µM*	-9%	-5%	-12%	-1%
CCOC(=O)c1ccc(NCCc2ccc(OC)c(OC)c2)c(N)c1	8%	11%	-2%	-2%	-10%	-19%
CCc1cccc(CC)c1N1C(=O)C2=C(SCCCS2)C1=O	112µM*	-28%	100µM*	-7%	-2%	?
Nc1nonc1C(=O)NCCNCc1cccc(Cl)c1Cl	/	10%	/	/	/	-24%
CCC1=NN(C(=O)c2ccc(Br)cc2)C(O)(c2ccccc2)C1 (stereo not given)	1%	-58%	112µM*	-7%	88%	-6%
Cc1ccc(CNc2nc3ccccc3n2C)cc1	16%	?	-8%	-15%	-7%	-13%
O=c1nc2s/c(=C\c3ccc(-c4ccccc4[N+](=O)[O-])o3)c(=O)n2nc1-c1ccccc1	71µM*	-4%	112µM*	25%	61%	?
O=C(O)c1cc(S(=O)(=O)Nc2cc(Cl)ccc2Oc2ccccc2)ccc1O	-4%	0%	0%	40µM*	?	-24%
O=[N+]([O-])c1ccccc1OCc1nc(-c2cccs2)no1	1%	2.8µM*	1%	-29%	-4%	-18%
COc1cc(OC)c(C2Nc3ccccc3-c3nnc(SCc4ccccc4)nc3O2)cc1OC (stereo not given)	/	/	/	/	/	-31%
COc1ccc(S(=O)(=O)N2CCN(C(=O)C3COc4ccccc4O3)CC2)cc1 (stereo not given)	2%	-14%	-1%	4%	-14%	-10%
CCn1c(-c2cc(-c3ccc(C)cc3)nc3ccccc23)n[nH]c1=S	10%	12%	1%	-6%	-3%	-29%
NC(=O)C1CCN(Cc2ccc(OCc3ccccc3)cc2)CC1	7%	11µM*	18%	10%	-25%	-11%
Cc1cc([N+](=O)[O-])ccc1NC(=O)c1csc(C)c1C	6%	5µM*	-11%	4%	-2%	-19%
Cc1nnc(NC(=O)c2cc3ccccc3o2)s1	8%	7.1µM*	8%	-2%	5%	-14%
Cc1ccc(C(=O)Cc2cc3ccccc3oc2=O)c(C)c1	5%	4µM*	-3%	4%	7%	-17%
CCOC(=O)/C(C#N)=C\c1ccc(N2CCN(C/C=C/c3ccccc3)CC2)cc1	50µM*	-24%	89µM*	70%	44%	28µM*
Cc1c(C(=O)NCCC#N)sc(=O)n1Cc1ccccc1F	0%	7%	-6%	-6%	19%	/
